# In PubChem BioAssay (NCATS):
# Records with an inconclusive call do not appear. A call without a number means that no potency is given here. Calls of active or inactive are those of the source. Unless noted, the call rests on the fitted dose curve; in most records, active means well fitted curve in the direction sought with a large enough effect; inconclusive means small, poorly fitted or top-dose-only effect, or another doubt; inactive means no such curve, though single readings can be large; an effect the other way counts as inactive or inconclusive.
# What was measured:
# [1] = Stat Signaling Pathway (AID 446; active means well fitted curve in either direction with a large enough effect, not every such curve was filed as active;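 further: ME-180 cervical cancer cells given 40 pM IL-6 alongside compound; SIE-controlled beta-lactamase reporter measured as 460/530 nm FRET emission ratio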)
# In short: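 IL-6/STAT signaling read in ME-180 cells via an SIE beta-lactamase reporter. Stimulus was 40 pM IL-6 (its AC50) for 5 hrs, so both activation and inhibition register.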
# [2] = target: Mitogen-activated protein kinase 10 (Mus musculus) (UniProt Q61831); assay: JNK3 AlphaScreen Assay (AID 530; active means well fitted curve in either direction with a large enough effect, not every such curve was filed as active;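 further: kinase came from lysate of stimulated human HepG2 cells; signal reports phosphorylation of biotinylated GST-cJun 1-79 at Ser73 with 10 µM ATP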)
# In short: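 Compound titrations were preincubated 15 minutes at room temperature with substrate, antibody and pre-activated JNK3-containing HepG2 lysate. Reactions were started with 10 uM ATP and stopped with EDTA-containing bead buffer for AlphaScreen detection.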
# [3] = target: 3',5'-cyclic-AMP phosphodiesterase 4B (Homo sapiens) (UniProt Q07343); assay: qHTS Assay for Inhibitors of PDE-IV (AID 607; active means well fitted activation curve with a large enough effect in the main read-out, with a control signal flat, not every such curve was filed as active)
# Chain of 3',5'-cyclic-AMP phosphodiesterase 4B (Homo sapiens) (Q07343 whole entry, looked up): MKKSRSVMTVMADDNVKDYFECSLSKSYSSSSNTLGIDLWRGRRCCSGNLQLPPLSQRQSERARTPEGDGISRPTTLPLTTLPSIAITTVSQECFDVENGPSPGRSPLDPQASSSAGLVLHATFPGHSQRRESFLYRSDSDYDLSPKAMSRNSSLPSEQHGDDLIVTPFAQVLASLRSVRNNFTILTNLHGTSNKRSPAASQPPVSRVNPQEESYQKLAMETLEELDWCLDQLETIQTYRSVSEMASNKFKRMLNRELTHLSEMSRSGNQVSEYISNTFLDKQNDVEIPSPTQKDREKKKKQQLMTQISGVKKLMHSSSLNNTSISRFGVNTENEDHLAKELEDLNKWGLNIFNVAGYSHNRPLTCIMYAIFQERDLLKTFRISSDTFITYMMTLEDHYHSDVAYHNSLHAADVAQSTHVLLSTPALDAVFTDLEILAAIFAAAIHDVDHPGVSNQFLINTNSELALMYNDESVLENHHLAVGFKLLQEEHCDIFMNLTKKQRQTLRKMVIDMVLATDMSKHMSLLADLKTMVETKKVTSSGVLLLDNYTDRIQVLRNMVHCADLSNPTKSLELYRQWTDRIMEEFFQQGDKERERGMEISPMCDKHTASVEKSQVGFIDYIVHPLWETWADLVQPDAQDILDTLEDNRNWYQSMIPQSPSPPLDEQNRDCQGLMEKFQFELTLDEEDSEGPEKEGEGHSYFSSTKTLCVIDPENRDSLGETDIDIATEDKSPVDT
# In short: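 Live HEK293 cells with a modified cyclic nucleotide-gated (CNG) channel report intracellular cAMP via membrane-potential dye fluorescence (ex 535/em 590 nm). Endogenous PDE-IV was targeted. Compounds were tested at up to 22.9 uM final; RO 20-1724 100 uM served as control.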
# [4] = qHTS Assay for Lipid Storage Modulators (AID 1519; calls by dose curve); conditions: Drosophila S3 cells, BODIPY lipid droplet/cell ratio, laser cytometry, cells loaded with oleic acid; for activity change, negative = inhibition: at 25.7 µM (top of the series)
# In short: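 Cells seeded at 5,000 per well were treated with compounds over a concentration series and loaded with oleic acid (400 uM, as added). Lipid droplet fluorescence (488 nm excitation, 500-530 nm channel) was read by laser-scanning cytometry and normalized to 20 uM Triacsin C.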
# [5] = target: ATP-dependent 6-phosphofructokinase (Trypanosoma brucei brucei) (UniProt O15648); assay: qHTS Assay to Find Inhibitors of T. brucei phosphofructokinase: hit validation (AID 492961);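 further: luminescence reports ADP formed as PFK phosphorylates fructose-6-phosphate with ATP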
# Chain of ATP-dependent 6-phosphofructokinase (Trypanosoma brucei brucei) (O15648 whole entry, looked up): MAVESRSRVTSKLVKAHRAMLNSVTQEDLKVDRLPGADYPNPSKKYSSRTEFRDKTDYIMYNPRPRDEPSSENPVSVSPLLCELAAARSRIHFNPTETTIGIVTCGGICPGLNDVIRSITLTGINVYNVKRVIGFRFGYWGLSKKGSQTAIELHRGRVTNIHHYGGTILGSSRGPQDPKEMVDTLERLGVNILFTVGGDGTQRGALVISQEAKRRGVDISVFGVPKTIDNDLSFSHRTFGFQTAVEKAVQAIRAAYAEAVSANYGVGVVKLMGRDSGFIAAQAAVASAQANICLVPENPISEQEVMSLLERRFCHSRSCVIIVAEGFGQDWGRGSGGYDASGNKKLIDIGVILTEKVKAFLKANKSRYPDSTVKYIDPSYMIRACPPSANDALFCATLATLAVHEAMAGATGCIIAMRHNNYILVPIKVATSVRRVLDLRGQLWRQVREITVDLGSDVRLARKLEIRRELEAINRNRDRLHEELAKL
# In short: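 Measures ADP output of PFK (1.25 nM) at 0.1 mM ATP, 0.5 mM F6P, pH 8.0 TEA buffer with 5 mM MgCl2. No-enzyme wells define full inhibition; uninhibited enzyme wells define zero.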
# [6] = target: Luciferin 4-monooxygenase (Photinus pyralis) (UniProt P08659); assay: Biochemical firefly luciferase enzyme assay for NPC (AID 624030);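 further: purified P. pyralis luciferase at 10 nM with luciferin and ATP substrate; nearly all actives have a fitted effect of over 70% in size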
# Chain of Luciferin 4-monooxygenase (Photinus pyralis) (P08659 whole entry, looked up): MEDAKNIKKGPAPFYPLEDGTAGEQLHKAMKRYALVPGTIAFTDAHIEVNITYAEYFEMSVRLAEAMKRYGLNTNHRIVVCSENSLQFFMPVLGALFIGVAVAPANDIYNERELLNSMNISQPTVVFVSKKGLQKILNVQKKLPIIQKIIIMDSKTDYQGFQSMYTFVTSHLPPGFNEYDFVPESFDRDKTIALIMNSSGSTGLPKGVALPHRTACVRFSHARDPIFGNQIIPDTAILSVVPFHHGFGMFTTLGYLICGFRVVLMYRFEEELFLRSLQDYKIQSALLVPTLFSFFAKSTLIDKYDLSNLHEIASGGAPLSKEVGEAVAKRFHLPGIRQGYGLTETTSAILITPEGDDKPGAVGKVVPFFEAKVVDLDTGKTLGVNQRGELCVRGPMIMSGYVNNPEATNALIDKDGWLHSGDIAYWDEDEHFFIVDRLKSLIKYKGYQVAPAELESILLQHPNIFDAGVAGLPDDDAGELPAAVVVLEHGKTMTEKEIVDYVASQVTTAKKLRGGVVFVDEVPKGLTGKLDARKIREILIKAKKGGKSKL
# In short: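 Direct inhibition of firefly luciferase enzyme (10 nM final, 50 mM Tris Acetate) assessed by luminescence within 5 minutes. Percent activity scaled between DMSO and PTC124 positive control, with concentration-effect curves classified by fit quality and response.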
# [7] = qHTS profiling for inhibitors of Plasmodium falciparum proliferation (AID 504749); further: nearly all actives have a fitted effect of over 60% in size; further: potency means the concentration at half of the fitted maximal effect; conditions: P. falciparum in erythrocytes, SYBR Green DNA, 72 h, at 12.8 µM (top of the series)
# In short: (§1)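 Infected RBCs, 0.3% parasitemia/2.5% Hct final; cpd 72 h, 37 C, 5% CO2; lysis buffer with saponin/triton/SYBR Green I, o/n RT dark; FI 485/535; norm. to artemisinin (0.29 uM) and DMSO.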
# [8] = test system: 3D7; assay: as above; conditions: P. falciparum in erythrocytes, SYBR Green DNA, 72 h; series mostly up to 12.8 µM
# In short: as §1
# [9] = test system: C2A; assay: as above; conditions: P. falciparum in erythrocytes, SYBR Green DNA, 72 h; series mostly up to 12.8 µM
# In short: as §1
# [10] = test system: CP217; assay: as above; conditions: P. falciparum in erythrocytes, SYBR Green DNA, 72 h; series mostly up to 12.8 µM
# In short: as §1
# [11] = test system: CP238; assay: as above; conditions: P. falciparum in erythrocytes, SYBR Green DNA, 72 h; series mostly up to 12.8 µM
# In short: as §1
# [12] = test system: CP262; assay: as above; conditions: P. falciparum in erythrocytes, SYBR Green DNA, 72 h; series mostly up to 12.8 µM
# In short: as §1
# [13] = test system: CP269; assay: as above; conditions: P. falciparum in erythrocytes, SYBR Green DNA, 72 h; series mostly up to 12.8 µM
# In short: as §1
# [14] = test system: CP305; assay: as above; conditions: P. falciparum in erythrocytes, SYBR Green DNA, 72 h; series mostly up to 12.8 µM
# In short: as §1
# [15] = test system: CP325; assay: as above; conditions: P. falciparum in erythrocytes, SYBR Green DNA, 72 h; series mostly up to 12.8 µM
# In short: as §1
# [16] = test system: CP329; assay: as above; conditions: P. falciparum in erythrocytes, SYBR Green DNA, 72 h; series mostly up to 12.8 µM
# In short: as §1
# [17] = test system: DIV30; assay: as above; conditions: P. falciparum in erythrocytes, SYBR Green DNA, 72 h; series mostly up to 12.8 µM
# In short: as §1
# [18] = test system: FAB9; assay: as above; conditions: P. falciparum in erythrocytes, SYBR Green DNA, 72 h; series mostly up to 12.8 µM
# In short: as §1
# [19] = test system: PC49; assay: as above; conditions: P. falciparum in erythrocytes, SYBR Green DNA, 72 h; series mostly up to 12.8 µM
# In short: as §1
# [20] = target: Ubiquitin carboxyl-terminal hydrolase 1 (Homo sapiens) (UniProt O94782); assay: Inhibitors of USP1/UAF1: Pilot qHTS (AID 504865);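 further: rhodamine fluorescence freed from ubiquitin-rhodamine substrate followed over time; top concentration of the series differs between compounds; nearly all actives have a fitted effect of over 35% in size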
# Chain of Ubiquitin carboxyl-terminal hydrolase 1 (Homo sapiens) (O94782 whole entry, looked up): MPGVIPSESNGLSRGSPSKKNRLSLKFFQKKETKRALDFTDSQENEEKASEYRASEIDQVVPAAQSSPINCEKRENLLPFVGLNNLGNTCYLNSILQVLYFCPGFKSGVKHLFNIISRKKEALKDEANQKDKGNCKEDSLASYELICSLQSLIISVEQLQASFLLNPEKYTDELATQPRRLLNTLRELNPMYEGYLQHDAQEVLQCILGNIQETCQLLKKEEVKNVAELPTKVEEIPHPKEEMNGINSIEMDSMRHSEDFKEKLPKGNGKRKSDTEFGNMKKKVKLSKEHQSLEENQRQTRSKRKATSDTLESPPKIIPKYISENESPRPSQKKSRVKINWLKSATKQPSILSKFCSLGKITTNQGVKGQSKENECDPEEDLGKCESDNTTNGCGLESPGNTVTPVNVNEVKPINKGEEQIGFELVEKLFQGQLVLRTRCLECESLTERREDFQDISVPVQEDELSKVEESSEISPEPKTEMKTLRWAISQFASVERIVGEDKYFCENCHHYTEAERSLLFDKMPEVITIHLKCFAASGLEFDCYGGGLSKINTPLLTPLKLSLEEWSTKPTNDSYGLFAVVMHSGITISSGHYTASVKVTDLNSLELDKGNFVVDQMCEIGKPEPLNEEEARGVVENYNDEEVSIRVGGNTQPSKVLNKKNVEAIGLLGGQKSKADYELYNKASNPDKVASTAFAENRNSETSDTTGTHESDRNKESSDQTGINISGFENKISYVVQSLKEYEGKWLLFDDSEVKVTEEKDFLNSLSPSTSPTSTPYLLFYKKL
# In short: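 Kinetic fluorescence assay: 1nM USP1/UAF1, 15 min compound preincubation, then 150nM Ub-Rho; 480/540 nm.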
# [21] = measured here: cell count channel max response
# [22] = measured here: lipid channel max response
compound,measurement,setting,value
NC[C@@H]1O[C@H](O[C@H]2[C@H](O)[C@H](O[C@@H]3O[C@H](CO)[C@@H](O)[C@H](N)[C@@H]3O)[C@@H](N)C[C@H]2N)[C@@H](O)[C@H](O)[C@@H]1O,outcome,[1],inactive
same,Potency,[2],inactive
same,outcome,[3],inactive
same,"activity change, negative = inhibition",[4],-4.16% (inactive)
same,max response,[4]; [21],-1.61%
same,max response,[4]; [22],-7%
same,outcome,[5],inactive
same,Potency,[6],inactive
same,"activity, negative = inhibition",[7]; parasite line A,3.46% (inactive)
same,"activity, negative = inhibition",[7]; parasite line B,7.68% (inactive)
same,Potency,[8],inactive
same,Potency,[9],inactive
same,Potency,[10],inactive
same,Potency,[11],inactive
same,Potency,[12],inactive
same,Potency,[13],inactive
same,Potency,[14],inactive
same,Potency,[15],inactive
same,Potency,[16],inactive
same,Potency,[17],inactive
same,Potency,[18],inactive
same,Potency,[19],inactive
Nc1ncn([C@H]2O[C@@H](CO)[C@@H](O)[C@@H]2O)c(=O)n1,Potency,[2],inactive
same,outcome,[3],inactive
same,"activity change, negative = inhibition",[4],-7.35% (inactive)
same,max response,[4]; [21],-3.14%
same,max response,[4]; [22],-7.83%
same,Potency,[20],inactive
CCCCC[C@H](O)/C=C\[C@@H]1[C@H](O)CC(=O)[C@@H]1CCCCCCC(=O)O,outcome,[1],inactive
same,Potency,[2],inactive
same,outcome,[3],inactive
same,"activity change, negative = inhibition",[4],-3.38% (inactive)
same,max response,[4]; [21],-5.83%
same,max response,[4]; [22],-11.1%
same,outcome,[5],inactive
same,Potency,[20],inactive
same,Potency,[6],inactive
same,"activity, negative = inhibition",[7]; parasite line A,8.32% (inactive)
same,"activity, negative = inhibition",[7]; parasite line B,1.76% (inactive)
same,Potency,[8],inactive
same,Potency,[9],inactive
same,Potency,[10],inactive
same,Potency,[11],inactive
same,Potency,[12],inactive
same,Potency,[13],inactive
same,Potency,[14],inactive
same,Potency,[15],inactive
same,Potency,[16],inactive
same,Potency,[17],inactive
same,Potency,[18],inactive
same,Potency,[19],inactive
O=C(N[C@@H](CO)[C@@H](O)c1ccc([N+](=O)[O-])cc1)C(Cl)Cl,outcome,[1],inactive
same,Potency,[2],inactive
same,outcome,[3],inactive
same,"activity change, negative = inhibition",[4],-1.53% (inactive)
same,max response,[4]; [21],11.1%
same,max response,[4]; [22],8.81%
same,Potency,[20],inactive
CC(C)(C)NC[C@H](O)COc1cccc2c1C[C@@H](O)[C@@H](O)C2,outcome,[1],inactive
same,outcome,[3],inactive
same,"activity change, negative = inhibition",[4],-2.96% (inactive)
same,max response,[4]; [21],-8.96%
same,max response,[4]; [22],-13.2%
same,outcome,[5],inactive
same,Potency,[20],inactive
same,Potency,[6],inactive
same,"activity, negative = inhibition",[7]; parasite line A,4.79% (inactive)
same,"activity, negative = inhibition",[7]; parasite line B,2.07% (inactive)
same,Potency,[8],inactive
same,Potency,[9],inactive
same,Potency,[10],inactive
same,Potency,[11],inactive
same,Potency,[12],inactive
same,Potency,[13],inactive
same,Potency,[14],inactive
same,Potency,[15],inactive
same,Potency,[16],inactive
same,Potency,[17],inactive
same,Potency,[18],inactive
same,Potency,[19],inactive
COC(=O)[C@@H]1[C@@H]2C[C@H]3c4[nH]c5cc(OC)ccc5c4CCN3C[C@@H]2C[C@H](OC(=O)/C=C\c2cc(OC)c(OC)c(OC)c2)[C@H]1OC,outcome,[1],inactive
same,outcome,[3],inactive
same,"activity change, negative = inhibition",[4],-1.81% (inactive)
same,max response,[4]; [21],-4.11%
same,max response,[4]; [22],-3.85%
same,outcome,[5],inactive
same,Potency,[20],inactive
same,Potency,[6],inactive
same,Potency,[10],3.55 µM (active)
same,Potency,[12],inactive
same,Potency,[16],inactive
same,Potency,[17],5.1 µM (active)
same,Potency,[18],inactive
